Measured values: PubChem BioAssay
Calls of active or inactive are those of the source. The rule behind the calls is not given here.

Biological target: Pantothenate synthetase (Mycobacterium tuberculosis (strain ATCC 25618 / H37Rv)) (UniProt P9WIL5)
Test: Recombinant Mtb pantothenate synthetase (PanC) inhibitors, coupled enzyme, confirmatory (AID 375);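 note: 0% = full reaction with vehicle and 100% = no enzyme background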
Conditions: coupled enzyme assay; at 10 µM, stronger effect = higher value

Pantothenate synthetase (Mycobacterium tuberculosis (strain ATCC 25618 / H37Rv)), sequence (P9WIL5 whole entry, looked up): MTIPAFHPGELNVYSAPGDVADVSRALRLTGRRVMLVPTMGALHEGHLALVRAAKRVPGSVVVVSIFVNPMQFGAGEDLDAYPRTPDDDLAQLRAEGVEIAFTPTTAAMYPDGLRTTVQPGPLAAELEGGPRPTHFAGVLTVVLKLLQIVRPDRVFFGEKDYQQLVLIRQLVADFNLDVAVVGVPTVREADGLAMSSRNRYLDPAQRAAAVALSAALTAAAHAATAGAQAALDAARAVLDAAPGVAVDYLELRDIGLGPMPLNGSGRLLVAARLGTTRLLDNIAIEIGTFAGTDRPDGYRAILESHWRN

Row | SMILES | inhibition
1 | COC(=O)c1ccccc1NC(=O)CSc1nc2c(c(=O)n(C)c(=O)n2C)n1C | 3% (inactive)
2 | COc1ccc(OC(C)C(=O)N2CC(C)OC(C)C2)cc1 (stereo not drawn) | 10% (inactive)
3 | COc1ccccc1C(=O)N1CCNC(=O)C1CC(=O)Nc1ccc(Cl)cc1 (stereo not drawn) | 0% (inactive)
4 | CCOc1ccc2c(c1)n(CO)c(=S)n2CO | 0% (inactive)
5 | CCOc1ccc(OCCCCN(C)C)cc1 | 2% (inactive)
6 | COc1cc(OC)c(C2N(C)c3ccccc3N2C)cc1OC | 0% (inactive)
7 | CN(C)CCCN1c2ccccc2CCc2ccc(Cl)cc21 | 1% (inactive)
8 | COC(=O)Cc1[nH]nc2c1C(C1C=CCCC1)C(C#N)=C(N)O2 (stereo not drawn) | 3% (inactive)
9 | COCCN(C(=O)Cn1nnc2ccccc21)C(C(=O)NC1CCCC1)c1cc(OC)ccc1OC (stereo not drawn) | 6% (inactive)
10 | CC1CCc2nc(NC(=O)CN3CCN(Cc4ccc5c(c4)OCO5)CC3)sc2C1 (stereo not drawn) | 0% (inactive)
11 | Cn1c(=O)oc2cc(S(=O)(=O)NC3CCN(Cc4ccccc4)CC3)ccc21 | 0% (inactive)
12 | CC(=O)Nc1ccc(NC(=O)Cn2cc3c(n2)CCC(C)C3)cc1 (stereo not drawn) | 3% (inactive)
13 | NCCCCCc1nnc(SC/C=C/c2ccccc2)o1 | 0% (inactive)
14 | CC(=O)Nc1ccc(NC(=O)c2ccccc2F)cc1 | 0% (inactive)
15 | COc1cccc(-c2nc3n(n2)C(c2ccccc2Cl)C(C(N)=O)=C(C)N3)c1 (stereo not drawn) | 0% (inactive)
16 | CCNC(=O)COc1ccc(Br)cc1Cl | 4% (inactive)
17 | CCN(CC)S(=O)(=O)c1ccc(NC2CCCc3ccccc32)nc1 (stereo not drawn) | 0% (inactive)
18 | O=C(NCCO)c1cccc2c1C(=O)c1ccccc1-2 | 11% (inactive)
19 | COc1ccc(N(C)C(=O)CCS(=O)(=O)c2cccc3nonc23)cc1 | 1% (inactive)
20 | c1ccc2c(c1)CC(N1CCCCC1)c1ccccc1N2 (stereo not drawn) | 0% (inactive)
21 | COc1ccc(S(=O)(=O)N2CCN(C3CCCCCCC3)CC2)cc1 | 1% (inactive)
22 | O=C1CCCc2c1nn(-c1ccccc1)[n+]2[O-] | 0% (inactive)
23 | c1ccc(CNc2ncnc3ccccc23)cc1 | 12% (inactive)
